tim10-1 inh – growth inhibitors of tim10-1 mutant yeast; S. cerevisiae tim10-1 ts strain growth, BacTiter-Glo, 24 h; inhibition, % at 20 µM; 330,000 tested, 2.2% active; AID 463190;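 active means inhibition of at least 40%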;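 further: mutant grown at 25 °C; 0% = DMSO wells with yeast and 100% = wells holding no yeast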
NALP3 yeast inh – inhibitors of NALP3 inflammasome in yeast; Yeast reconstituted NLRP3/ASC/caspase-1, beta-gal luminescence, 24 h; inhibition, % at 10 µM; 330,000 tested, 0.39% active; AID 2825;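 active means inhibition of 50% or more; inactive means inhibition below 50%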;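 further: plate controls were induced DMSO wells for no effect and uninduced yeast grown without galactose for full effect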
tim23-1 inh – inhibits growth of tim23-1 mutant yeast | S. cerevisiae tim23-1 growth, BacTiter-Glo luminescence, 24 h | AID 463212 | 330,000 tested, 1.3% active | inhibition, % at 20 µM;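 active means growth inhibition of the mutant yeast at or above 50%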;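 further: temperature-sensitive mutant grown at 25 °C; plate controls were DMSO-treated mutant yeast for no effect and medium wells lacking yeast for full effect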
TIM10 inh – growth inhibitors of TIM10 yeast strain; S. cerevisiae TIM10 strain growth, BacTiter-Glo luminescence, 24 h; inhibition, % at 10 µM; 330,000 tested, 1.4% active;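 active means inhibition of 40% or more at the single tested concentration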;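 further: wild-type TIM10 isogenic control strain grown at permissive 25 °C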
SKKanGAS inh – SKKanGAS growth inhibition | S. pyogenes SKKanGAS, kanamycin growth, BacTiter-Glo, 6 h | inhibition, % at 7.5 µM | 300,000 tested, 1.3% active;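 active means mean replicate score, as percent of positive control median, at least 50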;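 further: strain carries kanamycin resistance gene driven by streptokinase promoter and grows in 40 µg/ml kanamycin; loss of luminescence reflects streptokinase promoter inhibition or plain growth inhibition; 0% = median of DMSO wells and 100% = positive control at its reference dose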
tim10-1 conf – confirmation of tim10-1 mutant yeast growth inhibitors; shares compounds with tim10-1 inh; S. cerevisiae tim10-1 ts strain growth, BacTiter-Glo, 24 h; inhibition, % at 20 µM; 7,400 tested, 56% active; AID 463213;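 active means inhibition of yeast growth at or above a set limit in either of two repeat tests at 20 µM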;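 further: tim10-1 mutant grown at permissive 25 °C to find synthetic lethal compounds; 0% = DMSO yeast wells and 100% = medium wells without yeast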
The depositor's hits bear a star; . = not tested or not shown. Shown are actives, neighbours in structure and some others; about 4.6% of the full set was active somewhere.

SMILES	tim10-1 inh	NALP3 yeast inh	tim23-1 inh	TIM10 inh	SKKanGAS inh	tim10-1 conf
S=C(NCC1CCCO1)Nc1ccc(Cl)c(Cl)c1 (configuration not stated)	41*	-4	29	38	5	26
C=C1CCC[C@]2(C)C[C@H]3OC(=O)C(CN4CCCCC4CO)[C@H]3CC12 (some centres not stated)	48*	-81	46	26	1	37*
CCCCC(=O)Nc1c2c(nn1-c1ccc(C)cc1)CS(=O)(=O)C2	0	3	4	0	-9	.
Cc1cc(C)nc(NC(=S)NC(=O)c2ccccc2)n1	-10	22	8	-10	3	.
CSc1nc(N)n2nc(-c3ccc(Cl)cc3)cc2n1	19	13	11	3	8	.
O=C(NC1CCCC1)c1cc(=O)[nH]c2ccccc12	-4	-12	-3	7	-2	.
CC(C)c1ccc(NC(=O)CCCN2C(=O)NC(C)(C)C2=O)cc1	57*	18	-9	-3	.	2
CC(C)c1cc(-c2n[nH]c(=S)n2Cc2ccccc2)cs1	47*	33	35	29	-3	27
Nc1ccccc1Nc1cc(-c2ccccc2)nn1-c1cccc(Cl)c1	44*	22	48	20	46	16
S=c1[nH]nc(COc2ccccc2)n1/N=C/c1cccs1	42*	18	43	33	-9	13
Cc1cccc(-n2c(-c3ccc(Br)o3)n[nH]c2=S)c1	18	12	19	25	12	.
OCC1(Cc2cccc(Cl)c2)CCCN(Cc2ccc3cc(F)ccc3n2)C1 (configuration not stated)	48*	1	33	23	32	21
CCCCNC(=O)CNC(=S)N(Cc1ccccc1)Cc1cccs1	47*	-10	14	8	-1	28
CC(C(=O)NCC1CCCCC1)N1CCN(S(=O)(=O)/C=C/c2ccccc2)CC1 (configuration not stated)	41*	-15	17	20	4	13
C=C1CCC[C@]2(C)C[C@H]3OC(=O)C(CN(C)CC(OC)OC)[C@H]3CC12 (some centres not stated)	42*	-15	25	15	-3	41*
COC(=O)c1ccc2nc(NC(=O)C(C)(C)C)sc2c1	42*	21	46	35	0	35*
O=C(c1ccc2nc(N3CCCCC3)sc2c1)N1CCN(c2ccccn2)CC1	51*	27	49	37	3	35*
CSc1ccccc1OCc1cc(C(=O)N2CCC(Oc3cccnc3)CC2)no1	43*	17	39	40	-15	37*
COc1ccc(-c2c(C)nn3c(NC4CCCC4)cc(C)nc23)cc1OC	44*	2	42	9	0	23
CC(C)CC(c1nnnn1Cc1cccs1)N1CCN(c2nc3ccccc3s2)CC1 (configuration not stated)	30	-3	1	28	32	.
COC(=O)C1(Cc2cc(-c3cccc(Br)c3)no2)CCN(C(=O)OC(C)(C)C)CC1	41*	13	32	31	17	26
CCCC(C)C(=O)Nc1nc(C)c(-c2csc(Nc3ccc(Cl)cc3)n2)s1 (configuration not stated)	44*	-4	39	30	7	19
Cc1nc(C)c(C(=O)N2CCCC(C(=O)c3ccc(Cl)cc3C)C2)s1 (configuration not stated)	10	24	16	9	0	.
CC1CCCN(C(=O)C2CCN(S(=O)(=O)c3cccc4nonc34)CC2)C1 (configuration not stated)	4	-9	15	15	14	.
CO/N=C/c1ccc(Oc2ccc([N+](=O)[O-])cc2[N+](=O)[O-])c(OC)c1	44*	23	41	7	6	34*
SMILES	tim10-1 inh	NALP3 yeast inh	tim23-1 inh	TIM10 inh	SKKanGAS inh	tim10-1 conf
C=C(C)C1Cc2nc(N)nc(C)c2C1 (configuration not stated)	3	-1	-8	4	-3	.
Cc1noc(NS(=O)(=O)c2ccc(NC(=O)c3nn(-c4ccccc4)ccc3=O)cc2)c1C	-6	1	-9	4	13	.
Clc1ccc(Cn2ncc3c(NCc4ccco4)ncnc32)c(Cl)c1	42*	28	45	12	13	25
Cc1ccc(C(C)NC(=S)NC2CCCCC2)c(C)c1 (configuration not stated)	41*	22	17	18	3	8
O=C(CCCOc1ccc(Cl)cc1Cl)N/N=C/c1ccc(Cl)cc1	39	18	26	7	-5	.
CCC(=O)c1ccc(OCC(=O)OCC(=O)N2c3ccccc3CC2C)cc1 (configuration not stated)	41*	10	40	-2	-5	35*
N/C(=N\OC(=O)c1cc([N+](=O)[O-])ccc1Cl)c1ccccn1	19	5	28	10	-3	.
CCCc1cc(=O)[nH]c(SCc2cc(Cl)ccc2OC(F)F)n1	17	20	25	-10	1	.
COc1cccc(CN2C(=O)[C@H]3Cc4c([nH]c5ccccc45)C(C)(C)N3C2=O)c1	45*	5	31	35	16	30
CC(C)(C)c1ccc(/C=C2\Oc3cc(O)ccc3C2=O)cc1	16	7	21	19	-3	.
CCCCCCCCCCOC(=O)Cn1c(COc2ccc(OC)cc2)[n+](C)c2ccccc21	30	15	26	33	13	.
Cc1cnc(NC(=O)C(C)N2CCN(C)CC2)s1 (configuration not stated)	-6	12	-2	-19	-18	.
CCC(=O)c1ccc(OCC(=O)OCC(=O)N2CCCc3ccccc32)cc1	43*	6	48	13	-12	28
CN(C)c1nc(OCCNC(=O)Nc2ccccc2)nc(N2CCCCC2)n1	40*	1	21	16	-1	18
COc1ccc(/C=C/c2c(-c3ccc(OC)cc3)oc(=O)c3cc(OC)c(OC)cc23)cc1	10	3	16	4	.	.
CC(=O)N1CCN(S(=O)(=O)c2cccc(C(=O)Nc3ccccc3N3CCCC3)c2)CC1	4	-4	-2	7	2	.
Cc1ccc2cccc(NC(=S)NC(=O)c3ccnn3C)c2n1	43*	26	39	39	0	29
COc1cc(OC)c(NC(=O)CN(C)S(=O)(=O)c2ccc3[nH]c(=O)oc3c2)cc1Cl	9	5	1	4	5	.
CCOC(=O)COn1c(=O)c(-c2cc3ccccc3o2)[n+]([O-])c2ccccc21	44*	21	29	7	16	12
CCOc1ccc(/C=N/NC(=O)c2[nH]c3ccc(C)cc3c2C)cc1	-5	8	9	-11	21	.
CC(Sc1ccc(S(=O)(=O)N2CCCCCC2)cn1)C(N)=O (configuration not stated)	8	10	0	0	.	.
Clc1ccc(COn2c(-c3ccccc3)nc3ccccc32)cc1	24	17	32	23	7	.
Cc1ccc(N/C(=N/S(=O)(=O)c2cccs2)c2ccccc2)c(C)c1	46*	-14	15	21	0	18

Screening data as filed in PubChem.
